According to PubChem BioAssay (NCATS):
Results filed as inconclusive are left out. Calls of active or inactive are those of the source. Unless noted, calls come from the whole dose curve; as a rule, active = well fitted curve in the direction sought with a large enough effect; inconclusive = small, poorly fitted or top-dose-only effect, or another doubt; inactive = no such curve, though single readings can be large; an effect the other way counts as inactive or inconclusive.

What was measured:
[1] = Confirmation and Secondary Assay for Modulators of Hemoglobin Beta Chain Splicing at IVS2 654 locus (AID 910); settings: HeLa EGFP-654 splicing reporter, GFP fluorescence, 48 h; series mostly up to 38.3 µM
Outline: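 HeLa cells stably carrying EGFP interrupted by mutant beta-globin IVS2-654 intron (CMV-driven) were treated with compound for 2 days at 37C; corrected splicing was scored as total peak GFP intensity per well (488 nm excitation, 500-520 nm emission).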

[2] = Confirmation and Secondary Assay for Modulators of Hemoglobin Beta Chain Splicing at IVS2 705 locus (AID 930); settings: HeLa EGFP-705 splicing reporter, GFP fluorescence, 48 h; series mostly up to 38.3 µM;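 note: HeLa cells stably expressing the EGFP-705 splicing reporter; GFP fluorescence per well restored by corrected splicing of the IVS2-705 intron in EGFP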
Outline: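 HeLa cells stably carrying EGFP interrupted by mutant beta-globin intron 2 (IVS2-705) treated 2 days at 37C with compound; 500 nM antisense PNA as control. Correct splicing read as total peak GFP intensity per well by laser-scanning cytometry.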

[3] = target: Guanine nucleotide-binding protein G(i) subunit alpha-1 (Homo sapiens) (UniProt P63096); assay: qHTS Assay for Inhibitors of RGS12 GoLoco Motif Activity (Green Fluorophore) (AID 879); settings: Galphai1/FITC-RGS12 GoLoco peptide, fluorescence polarization; series mostly up to 57.1 µM;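 note: negative values mean loss of peptide binding seen as reduced polarization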
Outline: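 A drop in FITC polarization marked displacement of the FITC-tagged RGS12 GoLoco peptide (10 nM) from Gαi1 (50 nM). Compounds were incubated 10 min at room temperature in Tris pH 7.5 buffer containing 150 mM NaCl, 0.1 mM GDP and 0.05% NP40; unlabeled peptide titration served as control.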

[4] = qHTS Assay for Identification of Small Molecule Agonists for Thrombopoietin (TPO) Signaling Pathway (AID 917); settings: TPO signaling pathway reporter cells, agonist qHTS, stimulated with TPO at its EC50; series mostly up to 38.5 µM
Outline: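 Stimulation at the TPO EC50 (26 pM final) was used to detect activators. Ba/F3 mouse cells bearing human TPO receptor and a luciferase reporter under the Glycoprotein IIb promoter were exposed to compounds for 24 hrs at 37 C.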

[5] = target: Muscarinic acetylcholine receptor M1 (Rattus norvegicus) (UniProt P08482); assay: qHTS Assay for Antagonists of Acetylcholine Muscarinic M1 Receptor: Kinetic Measurement of Intracellular Calcium Response (AID 943); settings: M1-expressing cells, kinetic intracellular calcium fluorescence; series mostly up to 35.3 µM;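 note: Fluo-4 calcium signal as peak divided by basal fluorescence over 4 min; nearly all actives have a fitted effect of over 75% in size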
Outline: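 Antagonism is measured as inhibition of the carbachol-evoked calcium rise in CHO cells transfected with rat M1. Cells are dye-loaded, exposed to compound for 10 min, then stimulated with 100 nM carbachol (EC80).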

[6] = target: Muscarinic acetylcholine receptor M1 (Rattus norvegicus) (UniProt P08482); assay: qHTS Assay for Antagonists of Acetylcholine Muscarinic M1 Receptor: Measurement of IP-One Response (AID 944); settings: CHO-M1 cells, IP-One HTRF, antagonist mode; series mostly up to 46.1 µM; note: nearly all actives have a fitted effect of over 75% in size
Outline: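 Antagonist mode with rat M1 receptor transfected into CHO cells. Compound is added first for 10 min, carbachol at its EC80 follows for 30 min, and lysis reagents then allow TR-FRET detection of accumulated IP1.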

[7] = target: Pyruvate kinase (Leishmania mexicana) (UniProt Q27686); assay: qHTS Validation Assay for Inhibitors of Leishmania Mexicana Pyruvate Kinase (AID 945); settings: purified L. mexicana pyruvate kinase, enzyme activity, E451W mutant enzyme; series mostly up to 57.5 µM
Outline: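 Eight-point qHTS titrations in triplicate, data normalized to DMSO neutral control. Reaction: 0.2 nM LmPYK E451W mutant, 0.5 mM PEP, 0.1 mM ADP, 7 mM MgCl2, pH 7.2, one hour at room temperature; luminescent ATP detection.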

[8] = target: Pyruvate kinase PKM (Homo sapiens) (UniProt P14618); assay: qHTS Assay for Activators of Human Muscle Pyruvate Kinase (AID 954; active = well fitted curve in the direction sought with a large enough effect, not every such curve was filed as active); settings: purified human muscle pyruvate kinase, luciferase-coupled luminescence, 1 h; series mostly up to 57.5 µM
Outline: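 Compound pinned into substrate mix (0.5 mM PEP, 0.1 mM ADP), then 0.1 nM PKM2 added; 1 h, RT. Stop/detection luciferase reagent added, luminescence read. Normalized to no-inhibition and no-enzyme or reference-inhibitor controls.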

[9] = target: Alpha-galactosidase A (Homo sapiens) (UniProt P06280); assay: Counterscreen for Glucocerebrosidase Inhibitors: qHTS Assay for Human alpha-Galactosidase at pH 4.5 (AID 992); settings: purified enzyme, fluorogenic substrate; series mostly up to 76.9 µM
Outline: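 Steps: enzyme (2 nM final), then compound across 0.7 nM to 77 uM, then 80 uM fluorogenic galactopyranoside substrate; incubate 20 min at room temperature; quench at pH 10; measure fluorescence at 365/440 nm.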

[10] = target: alpha-glucosidase (Oryza sativa, rice) (UniProt Q653V4); assay: Counterscreen for Glucocerebrosidase Inhibitors: qHTS Assay for Rice alpha-Glucosidase at pH 5.0 (AID 997); settings: rice alpha-glucosidase enzyme activity; series mostly up to 76.9 µM
Outline: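 Endpoint fluorogenic assay at pH 5.0: compounds (0.7 nM to 77 uM) titrated against 4 nM rice enzyme and 400 uM 4-MU-alpha-glucoside for 20 min at room temperature; NaOH/glycine stop, read ex 365/em 440 nm, Hill-fitted AC50.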

Measured: Potency

Sequence of Muscarinic acetylcholine receptor M1 (Rattus norvegicus) (P08482 whole entry, looked up): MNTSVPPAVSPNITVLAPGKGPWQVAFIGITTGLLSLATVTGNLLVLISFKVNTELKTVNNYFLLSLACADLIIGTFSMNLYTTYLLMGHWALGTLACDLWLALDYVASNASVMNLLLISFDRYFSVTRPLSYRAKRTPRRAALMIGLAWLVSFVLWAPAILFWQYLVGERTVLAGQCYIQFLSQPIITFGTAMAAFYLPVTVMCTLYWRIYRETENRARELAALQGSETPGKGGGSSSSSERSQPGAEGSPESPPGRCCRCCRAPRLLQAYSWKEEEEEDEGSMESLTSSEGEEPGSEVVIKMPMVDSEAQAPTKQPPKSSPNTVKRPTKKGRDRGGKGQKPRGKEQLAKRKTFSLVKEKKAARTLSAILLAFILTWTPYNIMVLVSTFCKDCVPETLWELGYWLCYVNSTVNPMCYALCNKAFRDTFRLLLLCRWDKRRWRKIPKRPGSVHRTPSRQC
Sequence of Alpha-galactosidase A (Homo sapiens) (P06280 whole entry, looked up): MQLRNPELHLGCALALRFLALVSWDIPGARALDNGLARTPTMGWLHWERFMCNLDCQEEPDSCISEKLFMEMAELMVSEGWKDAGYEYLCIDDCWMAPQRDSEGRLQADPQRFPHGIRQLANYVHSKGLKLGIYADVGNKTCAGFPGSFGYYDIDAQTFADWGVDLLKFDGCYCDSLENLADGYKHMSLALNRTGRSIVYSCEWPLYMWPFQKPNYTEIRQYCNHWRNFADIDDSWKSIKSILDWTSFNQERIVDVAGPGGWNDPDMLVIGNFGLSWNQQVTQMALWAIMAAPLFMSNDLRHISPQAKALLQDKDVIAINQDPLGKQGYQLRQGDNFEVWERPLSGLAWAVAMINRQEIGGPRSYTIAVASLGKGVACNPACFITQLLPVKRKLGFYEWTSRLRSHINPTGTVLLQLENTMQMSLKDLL
Sequence of Pyruvate kinase PKM (Homo sapiens) (P14618 whole entry, looked up): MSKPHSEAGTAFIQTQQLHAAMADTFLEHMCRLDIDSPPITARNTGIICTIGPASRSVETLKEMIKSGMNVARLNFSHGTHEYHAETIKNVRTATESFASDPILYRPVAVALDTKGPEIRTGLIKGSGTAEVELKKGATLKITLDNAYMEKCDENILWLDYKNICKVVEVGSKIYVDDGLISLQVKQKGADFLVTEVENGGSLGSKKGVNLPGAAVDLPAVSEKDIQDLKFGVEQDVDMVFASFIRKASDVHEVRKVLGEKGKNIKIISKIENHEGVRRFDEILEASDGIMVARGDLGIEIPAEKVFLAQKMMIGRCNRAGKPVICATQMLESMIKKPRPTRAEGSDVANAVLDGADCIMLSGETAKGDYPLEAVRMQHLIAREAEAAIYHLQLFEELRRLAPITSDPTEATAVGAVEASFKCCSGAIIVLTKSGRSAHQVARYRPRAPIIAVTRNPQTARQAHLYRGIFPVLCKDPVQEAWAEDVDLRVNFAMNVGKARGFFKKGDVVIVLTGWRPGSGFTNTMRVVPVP
Sequence of Pyruvate kinase (Leishmania mexicana) (Q27686 2-499 E452W): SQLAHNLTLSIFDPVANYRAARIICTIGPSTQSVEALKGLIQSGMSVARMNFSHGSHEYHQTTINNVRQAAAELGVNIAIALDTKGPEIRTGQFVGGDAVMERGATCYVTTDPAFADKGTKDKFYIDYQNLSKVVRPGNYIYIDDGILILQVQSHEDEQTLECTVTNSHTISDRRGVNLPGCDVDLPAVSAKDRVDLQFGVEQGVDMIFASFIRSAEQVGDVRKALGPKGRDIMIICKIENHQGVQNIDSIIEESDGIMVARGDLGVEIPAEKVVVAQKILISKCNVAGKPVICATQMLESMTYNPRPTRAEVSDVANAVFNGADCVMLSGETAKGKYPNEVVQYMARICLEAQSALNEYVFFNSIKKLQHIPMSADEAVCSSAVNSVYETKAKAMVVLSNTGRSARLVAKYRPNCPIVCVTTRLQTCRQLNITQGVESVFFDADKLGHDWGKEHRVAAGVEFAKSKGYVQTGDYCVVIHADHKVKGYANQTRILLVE
Sequence of Guanine nucleotide-binding protein G(i) subunit alpha-1 (Homo sapiens) (P63096 whole entry, looked up): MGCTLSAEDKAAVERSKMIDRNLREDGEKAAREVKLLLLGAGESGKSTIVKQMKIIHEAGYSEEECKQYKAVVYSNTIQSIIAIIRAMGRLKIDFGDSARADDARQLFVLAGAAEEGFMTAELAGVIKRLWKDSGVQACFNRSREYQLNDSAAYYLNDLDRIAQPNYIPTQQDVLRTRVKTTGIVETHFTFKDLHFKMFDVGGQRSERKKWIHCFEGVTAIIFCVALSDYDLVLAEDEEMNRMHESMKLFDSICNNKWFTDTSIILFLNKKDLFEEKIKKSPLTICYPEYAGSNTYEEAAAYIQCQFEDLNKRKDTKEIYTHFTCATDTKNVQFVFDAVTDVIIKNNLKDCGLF

COc1ccccc1-c1ccc2ncnc(NCc3cccnc3)c2c1
inactive: [1] | [2]

CN(C)c1ccc(-c2nc(Nc3ccncc3)c3ccccc3n2)cc1
inactive: [1] | [2]

C[C@H](Oc1ccc(Oc2cnc3ccc(Cl)cc3n2)cc1)C(=O)O
not listed: [1] | [2]
inactive: all other assays above
